The structures appear in SMILES notation. Records with an inconclusive call do not appear. Where a call stands in place of a potency, no number is given. A number with no mark means an inactive call. The source made the active and inactive calls. The call rests on the fitted dose curve; in most records, active means well fitted cell-killing curve with a large enough effect in the repeat runs; inconclusive means weak or mixed curves; inactive means flat fitted curve, though single readings scatter.

Here are results for 40 compounds from PubChem BioAssay (Tox21).
Potency means the concentration at half of the fitted maximal effect.

The assay in a line: qHTS RealTime-Glo MT Cell Viability Assay in HepG2 cells - 24 hour (AID 1224867). Further: nearly all actives have a fitted effect of over 50% in size. Conditions: RealTime-Glo luminescence; series mostly up to 76.8 µM. An excerpt: U.S. Tox21 Program National Center for Advancing Translational Sciences [NCATS] NIH Chemical Genomics Center [NCGC] U.S. Environmental Protection Agency [EPA] National Institutes of Environmental Health Sciences [NIEHS] National Toxicology Program [NTP] U.S. Food and Drug Administration [FDA] Tox21 Assay Overview: Measure of cell viability is critical in the cell-base assay. Analysis of cell viability is necessary for the characterization of cell responses to cytotoxic drugs and environmental stress. A RealTime-Glo MT Cell Viability Assay to monitor cell viability in real time of continues cell culture during 40 hours of compound treatment was used to screen Tox21 10K library compounds in HepG2 cells. The RealTime-Glo MT Cell Viability Assay is a nonlytic, homogeneous, bioluminescent method to measure cell viability in real time using a simple, plate-based method. The assay involves adding NanoLuc luciferase and a cell-permeant prosubstrate to cells in culture. Viable cells reduce the proprietary prosubstrate to generate a substrate for NanoLuc luciferase. This substrate diffuses from cells into the surrounding culture medium, where it is rapidly used by the NanoLuc Enzyme to produce a luminescent signal. The signal correlates with the number of viable cells, making the assay well suited for cytotoxicity studies.
Tox21 Assay Protocol Summary: The mixture of HepG2 cell suspension and reagents were dispensed at 600cells/6 ul/well in 1536-well tissue culture treated black solid bottom plates using a Multidrop dispenser. After the assay plates were incubated at a 37 C/5% CO2 incubator for 5 hours, 23 nL of compounds dissolved in DMSO, positive and negative controls was transferred to the assay plate by a pintool work station. The plates were incubated at 37 C for 40 hours. The luminescence intensity were measured at 0h, 8h, 16h, 24h, 32h and 40h time points using ViewLux plate reader during compound treatment.
Consider `N#C[C@@H]1C[C@@H]2C[C@@H]2N1C(=O)[C@@H](N)C12CC3CC(CC(O)(C3)C1)C2`, for which the Potency result is “inactive”.
Still for that read-out and setting: with `CCOC(=O)OCC` the entry was “inactive”; with `CCCc1c(OCCCOc2ccc(OCC(=O)O)cc2)ccc(C(C)=O)c1O`, “inactive”; with `COC(OC)(C(=O)c1ccccc1)c1ccccc1`, “inactive”.
Same read-out and setting: to `COc1ccc(CCC(=O)c2c(O)cc(O[C@@H]3O[C@H](CO)[C@@H](O)[C@H](O)[C@H]3O[C@@H]3O[C@@H](C)[C@H](O)[C@@H](O)[C@H]3O)cc2O)cc1O` belongs “inactive”; to `NC(=O)Nc1ccc(Cl)c(Cl)c1`, “inactive”.
With `c1cnc2c(n1)CCCC2`, the Potency result was “inactive”.
With `CCC(C)(O)CCC=C(C)C` (stereo not given), the Potency result is “inactive”.
As to `CCOC(=O)c1ccccc1C`, the Potency entry is “inactive”.
On to `CCCOC(=O)c1ccc(N)cc1`, for which the Potency entry is “inactive”.
For `CCCCCCCCCOC(C)=O`, the Potency entry was “inactive”.
For `CCCCCCCC/C=C\CCCCCCCC(=O)OC`, the Potency result was “inactive”.
In the case of `[O]=[Bi]`, the activity change, negative = cytotoxicity is 3.35% [at 6.97 µM].
`CCCCC/C(=C\c1ccccc1)CO`: the Potency entry is “inactive”.
Regarding `CCc1c2c(nc3ccc(OC(=O)N4CCC(N5CCCCC5)CC4)cc13)-c1cc3c(c(=O)n1C2)COC(=O)[C@]3(O)CC`, the Potency entry was “inactive”.
On to `COCCOC`, for which the Potency entry was “inactive”.
As for `O=c1[nH]c2ccc(S(=O)CCN3CCC(Cc4ccc(F)cc4)CC3)cc2o1` (stereo not given), the Potency entry was “inactive”.
For `C=CC(C)=CCC=C(C)C`, the Potency entry is “inactive”.
Same read-out and setting: to `C=CCOC(=O)/C=C\C(=O)OCC=C` belongs “inactive”.
With `CN(C(=O)C(Cl)Cl)c1ccc(OC(=O)c2ccco2)cc1`, the Potency entry was “inactive”.
With `CC(=O)N(c1onc(C)c1C)S(=O)(=O)c1ccc(N)cc1`, the Potency result is “inactive”.
Same read-out and setting: with `O=C1OCCN1/N=C/c1ccc([N+](=O)[O-])o1` the entry was “inactive”; with `C1COCO1`, “inactive”.
For `CC(C)(CCl)c1ccccc1`, the Potency result was “inactive”.
With `Brc1cc(-c2ccc(Br)c(Br)c2Br)cc(Br)c1Br`, the Potency entry was “inactive”.
`CC(Cl)C(Cl)Cl` (stereo not given): the Potency result is “inactive”.
As for `Fc1ccccc1[C@@H](F)COC1CCC(Nc2ncnc3[nH]ncc23)CC1` (stereo not given in full), the Potency entry is “inactive”.
Still for that read-out and setting: to `Cc1ccccc1N1C(=O)c2cc(S(N)(=O)=O)c(Cl)cc2NC1C` (stereo not given) belongs “inactive”; to `CC(=N\O)/C(C)=N/O`, “inactive”.
Same read-out and setting: with `Nc1ccc(Cl)cc1[N+](=O)[O-]` the entry was “inactive”; with `O=C(CCCCCCCCC#CI)Oc1ccccc1`, 6.01 µM (active).
As for `NC(=O)N(O)[C@@H]1C=C[C@H](Oc2cccc(Oc3ccc(F)cc3)c2)C1`, the Potency entry was “inactive”.
`CC(CCO)CCc1ccccc1` (stereo not given): the Potency entry is “inactive”.
`C[C@]12CCC(=O)C=C1C=C[C@@H]1[C@@H]2CC[C@@]2(C)[C@H]1CC[C@@]21CCC(=O)O1`: the Potency entry was “inactive”.
The same measure, in the same setting: to `Cc1nc2ccccc2s1` belongs “inactive”; to `CCC(C(=O)OCCOCCN(CC)CC)c1ccccc1` (stereo not given), “inactive”.
In the case of `ON(Cc1ccccc1)Cc1ccccc1`, the Potency entry is “inactive”.
As to `CCCCC(CC)COC(=O)COc1ccc(Cl)cc1C` (stereo not given), the Potency result was “inactive”.
Same read-out and setting: with `COc1cc2c(cc1OC)-c1cc(=Nc3c(C)cc(C)cc3C)n(C)c(=O)n1CC2` the entry was “inactive”; with `NC(=O)N(O)[C@@H]1COc2cc(OCc3ccccc3)ccc21`, “inactive”.
